The supplement of paper PMC10941209

These molecules were tested on HFF (assay: cell viability relative to DMSO control; higher = less cytotoxic). Details: 1 µM; 72 h.
Method: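 Single-dose cytotoxicity screen of the MMV Pandemic Response Box at 1 uM on human foreskin fibroblasts (HFF), 72 h at 37 C. Viability measured by MTT (OD 550 nm) and normalised to the DMSO control (% survival).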

Structure (SMILES) | cell viability [%]
O=C(CCCC(F)(F)F)N1CCC(c2nc(-c3nccs3)no2)CC1 | 67.4
Cc1ccc(Oc2ccccc2-c2csc(N=C3NCCCN3)n2)c(C)c1 | 68.5
O=C(NCc1ccc(F)cc1)c1c(O)c2ncccc2[nH]c1=O | 50.8
COC(=O)Nc1nc2cc([S+]([O-])c3ccccc3)ccc2[nH]1 (stereo not given) | 64.6
O=C(Nc1ccc(F)cc1)c1nn(-c2ccccc2)c(=O)cc1Cl | 71
O=C(O)[C@H]1C2CCC(CC2)[C@@H]1Nc1nc(-c2c[nH]c3ncc(F)cc23)ncc1F | 67
COc1cc(NS(=O)(=O)c2ccc(C)cc2)c2ncccc2c1 | 72.5
CCN(CC)CCCC(C)Nc1ccnc2cc(Cl)ccc12 (stereo not given) | 66.4
CCCCc1ccc(-c2nc(C)c(C(=O)OC)s2)cc1 | 63.9
NC(=O)[C@@H]1CC[C@@H]2CN1C(=O)N2OS(=O)(=O)O | 69.1
CC[C@H](NC(=O)[C@H](C)NC)C(=O)N1C[C@@H](O)C[C@H]1Cc1c(-c2[nH]c3cc(F)ccc3c2C[C@@H]2C[C@H](O)CN2C(=O)[C@H](CC)NC(=O)[C@H](C)NC)[nH]c2cc(F)ccc12 | 31.2
OCCC#Cc1nc(-c2ccc(F)cc2)c(-c2ccncc2)n1CCCc1ccccc1 | 81.7
Cc1ccc(NC(=O)c2ccc(CN3CCN(C)CC3)cc2)cc1Nc1nccc(-c2cccnc2)n1 | 50.1
C=C(C)[C@@H]1CC[C@]2(C(=O)O)CC[C@]3(C)[C@H](CC[C@@H]4[C@@]5(C)CC[C@H](O)C(C)(C)[C@@H]5CC[C@]43C)[C@@H]12 | 69.3
COc1ccc2c(c1OC)C(=O)OC2C1c2c(cc3c(c2OC)OCO3)CCN1C (stereo not given) | 74.8
